High-throughput results (PubChem BioAssay)
This is a sample that favours compounds with a hit; in the whole collection about 2.4% have one here.
MEKK2 WT-MEK5 – raises or lowers MEK5 binding to wildtype human MEKK2 PB1 domain; Q9Y2U5; AID 1531; 290,000 tested, 1.1% active; bead flow cytometry, Alexa488-MEK5 binding to MEKK2 WT; actives lie on both sides; binding response (% of control), % at 10 µM; in the data active = binding response below about 67% or above about 130%
MEKK2 mut-MEK5 – signal of MEK5 binding to mutant human MEKK2 PB1 domain; bead flow cytometry, Alexa488-MEK5 binding to MEKK2 mutant; percent response, % at 10 µM; 290,000 tested, 0.35% active; AID 1530; in the data active = percent response above about 24%, passing the limit was not always enough
Arbovirus inh – blocks arbovirus infection; inhibition, % at 10 µM; arbovirus infection cell-based antiviral screen; 200,000 tested, 0.37% active; in the data active = inhibition above about 30%
Pf gamet viab – P. falciparum stage V gametocyte viability inhibition | P. falciparum stage V gametocytes, ATP luminescence, 24 h | inhibition, % at 10.9 µM | 150,000 tested, 0.065% active | AID 743093;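 active = inhibition above the mean plus 3 SD of compounds within the control limits, set per campaign, cut at about 38% in these data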;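 also: 0% = DMSO wells and 100% = medium only without gametocytes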
MEKK3 PB1 HTS – MEKK3-MEK5 PB1 interaction, increase or decrease. bead-based flow cytometry, Alexa488-MEK5 binding to MEKK3; actives lie on both sides; 0 = blocked by unlabeled MEK5, 100 = vehicle. binding response (% of control), % at 10 µM. 290,000 tested, 1.4% active. AID 1529;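 active = binding response more than 3 SD above or below the average of its plate-row segment, actives on both sides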;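 also: Alexa488 bead fluorescence after subtracting the streptavidin-only scavenger bead signal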
Target sequence (Q99759 whole entry, looked up): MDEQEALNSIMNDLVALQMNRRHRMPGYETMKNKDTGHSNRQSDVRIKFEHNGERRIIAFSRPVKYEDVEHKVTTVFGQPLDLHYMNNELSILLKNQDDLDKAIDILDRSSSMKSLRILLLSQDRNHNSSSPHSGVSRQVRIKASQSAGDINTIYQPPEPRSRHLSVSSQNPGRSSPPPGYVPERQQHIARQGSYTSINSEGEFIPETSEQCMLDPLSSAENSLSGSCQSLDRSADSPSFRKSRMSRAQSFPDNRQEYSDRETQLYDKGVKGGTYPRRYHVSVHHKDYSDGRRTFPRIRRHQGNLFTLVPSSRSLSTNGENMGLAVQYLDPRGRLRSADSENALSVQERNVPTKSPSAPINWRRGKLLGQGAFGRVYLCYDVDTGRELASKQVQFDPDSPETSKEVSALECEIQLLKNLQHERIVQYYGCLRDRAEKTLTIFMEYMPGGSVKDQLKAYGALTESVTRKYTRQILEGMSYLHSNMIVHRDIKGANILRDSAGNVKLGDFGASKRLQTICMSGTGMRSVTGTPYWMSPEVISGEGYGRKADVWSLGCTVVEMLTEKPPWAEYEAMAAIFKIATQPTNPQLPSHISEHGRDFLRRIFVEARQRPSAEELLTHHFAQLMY
Starred values were filed as active, the others as inactive; nt = no result given; [ ] = another dose, or the depositor's remark.

SMILES	MEKK2 WT-MEK5	MEKK2 mut-MEK5	Arbovirus inh	Pf gamet viab	MEKK3 PB1 HTS
C=C1C2(C(=O)Nc3ccc(SC(F)F)cc3)CCC(C2)C1(C)C (centres undefined)	107.0	8.0	-1.7	6.2	98.0
Oc1ccc(Cl)cc1CNCC1CCCO1 (centres undefined)	98.0	-1.0	7.2	3.9	98.0
O=C(NCc1ccc(F)cc1)C1CCC(CNS(=O)(=O)c2cccs2)CC1 (centres undefined)	89.0	-5.0	nt	nt	94.0
Cc1cccc(CSCc2ccc(C(=O)NCC3CCCO3)o2)c1 (centres undefined)	108.0	2.0	-0.2	17.1	104.0
CCOC(=O)c1c(-c2ccccc2)csc1/N=C/C1C(=O)CCCC1=O	149.0	70.0*	-3.0	-1.9	99.0
Cc1ccc(NC(=O)CN2CCCCCC2)cc1[N+](=O)[O-]	87.0	-8.0	10.2	16.0	80.0
Cc1nc(SCC(=O)c2ccc(F)cc2)c([N+](=O)[O-])[nH]1	104.0	4.0	6.2	nt	102.0
Cn1ncc(Br)c1C(=O)O	101.0	-2.0	9.0	nt	96.0
COc1cc(NC(=O)CCCC(=O)OCC(F)(F)C(F)F)nc(OC)n1	106.0	4.0	106.0*	nt	105.0
CCS(=O)(=O)N1N=C(c2cccc(NS(C)(=O)=O)c2)CC1c1cccs1 (centres undefined)	nt	24.0*	nt	nt	13.0*[inhibitor]
O=C(O)CC/C(=C\c1ccc(N2CCCC2)c([N+](=O)[O-])c1)c1nc2ccccc2s1	89.0	-7.0	53.7*	-6.3	102.0
O=C(Nc1ccc(Nc2ccncc2)cc1)c1ccc(Nc2ccnc3ccc([N+](=O)[O-])cc23)cc1[N+](=O)[O-]	28.0*[inhibitor]	-49.0	nt	nt	13.0*[inhibitor]
Cc1c(/C=N/NC(=O)c2cccnc2)c2ccccc2n1Cc1ccccc1	62.0*[inhibitor]	110.0*	2.9	22.1	105.0
CCC(=O)Nc1cccc(C2=NOC3(C2)C[C@@H](C(N)=O)N(C(=O)CC)C3)c1 (some centres undefined)	88.0	-10.0	nt	16.4	82.0
Cc1ccc(S(=O)(=O)N2CCC(C(=O)NCCc3ccccc3)CC2)cc1	108.0	4.0	1.8	0.7	103.0
O=C(c1ccc(F)cc1Cl)N(c1ccccn1)C1CCCCC1	104.0	1.0	4.1	nt	102.0
Cc1ccccc1/C=N/Nc1ccnc2cc(Cl)ccc12	122.0	5.0	-3.1	10.3	96.0
O=C(COc1ccc2c(-c3ccccc3)cc(=O)oc2c1)NCc1cccs1	4.0*	5.0	-6.2	nt	93.0
C=CCNC(=S)N(CC)c1cccc2ccccc12	97.0	-3.0	2.3	14.0	100.0
CCOc1ccc(C(=O)Nc2cc(NC(=O)c3ccc(OCC)c(Cl)c3)cc(C(=O)O)c2)cc1Cl	88.0	-10.0	87.9*	6.6	103.0
CN(C(=O)c1c(Br)cnn1C)C12CC3CC(CC(C3)C1)C2	109.0	0.0	-1.5	4.3	144.0*
CCCCC1=CC2=C(c3ccco3)C(=O)C(C)(OC(=O)c3ccc(OC)cc3)C(=O)C2=CN1Cc1ccccc1 (centres undefined)	101.0	1.0	nt	14.5	105.0
C/C=C(\C)C(=O)Nc1cccc(C2=NOC3(C2)C[C@H](C(N)=O)N(C(=O)CC#N)C3)c1 (some centres undefined)	96.0	5.0	nt	-33.7	97.0
CCC(C)Sc1nc2c(c(=O)[nH]1)C(c1cccs1)C1=C(CCCC1=O)N2 (centres undefined)	93.0	-3.0	32.9*	nt	88.0
Cc1cccc(C(=O)Nc2ccc(C)c(OC(=O)c3cccc(C)c3)c2)c1	-2.0*[inhibitor]	-26.0	2.0	nt	2.0*[inhibitor]
SMILES	MEKK2 WT-MEK5	MEKK2 mut-MEK5	Arbovirus inh	Pf gamet viab	MEKK3 PB1 HTS
O=C(/C=C/c1ccc2c(c1)OCO2)c1cccnc1	105.0	3.0	nt	nt	106.0
CC1CCN(CCCNC(=O)c2ccc3c(=O)n(Cc4ccc(Cl)cc4)c(=S)[nH]c3c2)CC1	118.0	0.0	-36.8	13.9	100.0
O=C(Nc1nc2ccccc2s1)c1ccc(OCC2CCCO2)cc1 (centres undefined)	101.0	1.0	30.8*	6.0	102.0
COc1cccc(C2CC(c3cccs3)=NN2S(C)(=O)=O)c1 (centres undefined)	3.0*	19.0	7.9	-26.4	100.0
COc1cccc(-c2csc(NC(=O)C3CC3)n2)c1	106.0	2.0	25.5	nt	109.0
Cc1cccc(N=C2NN=C(c3ccc4c(c3)OCCO4)CS2)c1	98.0	3.0	-14.4	nt	104.0
O=C(O)/C=C/C(=O)NCc1csc2ccccc12	76.0	-22.0	nt	9.6	79.0
CC(=O)OCCCNc1cc(Sc2ccc(C)cc2)c2nonc2c1[N+](=O)[O-]	105.0	1.0	-5.2	1.6	130.0*
O=C1Nc2ccc(Br)cc2C12NNc1ccccc1O2 (centres undefined)	-4.0*	-5.0	-31.9	-27.6	93.0
